Screening results deposited in PubChem by several laboratories.
Compounds with a hit are over-represented: about 3.4% of the library has one in this group of screens.
eIF4E-4G inh: blocks eIF4E binding to eIF4G; TR-FRET eIF4E-eIF4GI(517-606) binding, 2 h; inhibition, % at 21.7 µM; 220,000 compounds, 0.37% hits
Mcl1-Bid inh: disrupts binding of human Mcl-1 to Bid peptide; inhibition, % at 21.7 µM; 220,000 compounds, 0.97% hits; TR-FRET Mcl-1/Bid-Dy647 peptide binding, 1536-well; AID 1021; Q07820;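 active = compounds that cut the binding signal by more than half at the single screening dose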;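 also: His-tagged Mcl-1 with europium anti-His antibody binding Bid BH3 peptide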
Mcl-1 Bim block: inhibitors of Bim-Mcl-1 interaction, human; Q07820; Bead-based flow cytometry, Bim peptide-Mcl-1 binding; inhibition, % at 10 µM; 190,000 compounds, 0.1% hits; AID 1009; in the data active = inhibition above about 40%
14-3-3 Bad PPI: disrupts binding of bovine 14-3-3 zeta to phospho-Bad peptide. P63103. TR-FRET 14-3-3zeta/Dy647-pBad peptide displacement, 1 h. inhibition, % at 21.7 µM. 220,000 compounds, 0.71% hits. AID 781;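 active = inhibition above about 70%, limit read from the data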
Mcl1-Noxa inh: Mcl-1/Noxa interaction inhibition. Q07820. TR-FRET Mcl-1/Noxa peptide binding, 2 h. inhibition, % at 21.7 µM. 220,000 compounds, 1.5% hits;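 active = compounds that cut the protein-peptide binding signal by more than 50% relative to plate controls in a single-dose test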;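 also: His-tagged Mcl-1 with rhodamine Noxa BH3 peptide and terbium anti-His antibody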
p47phox inh: blocks human p47phox regulatory protein of NADPH oxidases; P14598; p47phox/p22phox peptide binding, fluorescence polarization, 2 h; inhibition, % at 24.7 µM; 220,000 compounds, 0.53% hits
A number is an active result; 0 = inactive; - = not tested or not shown.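 The calls were made as follows, unless noted: active = inhibition above about 30% (limit read from the data); inactive = the rest.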

SMILES | eIF4E-4G inh | Mcl1-Bid inh | Mcl-1 Bim block | 14-3-3 Bad PPI | Mcl1-Noxa inh | p47phox inh
COc1cc(/C=C/[N+](=O)[O-])ccc1O | 0 | 0 | 0 | 0 | 51.3 | 0
Nc1c(C(=O)NCc2ccco2)c2nc3ccccc3nc2n1Cc1ccccc1 | 0 | 0 | 0 | 0 | 0 | 0
C/C(=N\N1CCCCCC1)c1c(O)n(C2CCCCC2)c(=O)[nH]c1=O | 45 | 0 | - | 0 | 0 | 0
CCOC(=O)c1ccc2[nH]c(-c3ccc(S(=O)(=O)F)cc3)cc(=O)c2c1 | 0 | 0 | - | 0 | 0 | 0
N#CCCn1cc(C=C2C(=O)NC(=O)NC2=O)c(-c2ccccc2)n1 | 0 | 0 | 0 | 0 | 0 | 0
O=C(c1ccc2nc(-c3ccco3)c(-c3ccco3)nc2c1)N1CCC2(CC1)OCCO2 | 0 | 0 | 0 | 0 | 78.3 | 0
CCc1cccc(C)c1NC(=S)N1CC2CC(C1)c1cccc(=O)n1C2 (stereo not given) | 0 | 0 | 0 | 0 | 0 | 0
CC(C)C/C(=N/O)c1cn(C)c2ccccc12 | 0 | 0 | 0 | 0 | 0 | 0
O=C1C2CCCN2C(c2cccc(Cl)c2)N1c1ccccn1 (stereo not given) | 0 | 0 | 0 | 0 | 0 | 0
O=C1NC(=S)N(Cc2ccco2)C(=O)/C1=C\c1cccs1 | 70 | 97 | 0 | 97 | 97 | 0
Cc1cccc(N2C(=O)/C(=C/N3CCN(C(=O)c4ccco4)CC3)C(=O)NC2=S)c1 | 0 | 0 | 0 | 0 | 62 | 0
CC(C)(C)C(=O)Cn1c(NCCCl)nc2ccccc21 | 0 | 0 | 0 | 0 | 0 | 0
O=C1NC(=S)NC(=O)C1=Cc1ccc2c(c1)CCN2CCCCl | 0 | 0 | - | 0 | 100 | 0
O=C1NC(=O)N(Cc2ccc(F)cc2)C(=O)/C1=C\c1ccc(N2CCCC2)cc1 | 0 | 0 | - | 0 | 0 | 193.4
O=C1NC(=O)N(c2ccccc2F)C(=O)/C1=C/c1ccc(Sc2nc3ccccc3[nH]2)o1 | 0 | 0 | 0 | 0 | 66.2 | 0
C=CP(=O)(O)c1ccccc1 | 0 | 55 | 0 | 0 | 0 | 0
Cc1nc2c(c(=O)[nH]1)C(c1ccccc1Cl)c1c(c3ccccc3oc1=O)O2 (stereo not given) | 0 | 0 | - | 0 | 0 | 0
CC(Cc1cccs1)NCc1ccccc1 (stereo not given) | 0 | 0 | 0 | 0 | 0 | 0
COc1ccc(Br)cc1CN1CCN(C(=O)Cc2ccccc2)CC1 | 0 | 0 | 0 | 86 | 0 | 0
O=c1cccc2n1CC1CC2CN(Cc2cccc(Cl)c2Cl)C1 (stereo not given) | 0 | 0 | 0 | 0 | 0 | 0
O=C(Nc1nc(-c2ccccc2)c(-c2ccccc2)s1)c1ccc(S(=O)(=O)N(CCCl)CCCl)cc1 | 0 | 0 | 0 | 0 | 0 | 0
O=C1NC(=O)N(c2cccc(Cl)c2)C(=O)/C1=C\c1ccc(Sc2nc3ccccc3[nH]2)o1 | 0 | 0 | 0 | 0 | 52.3 | 0
O=c1[nH]c2ccccc2n1CCCN1CCC(n2c(=O)[nH]c3cc(Cl)ccc32)CC1 | 0 | 0 | 0 | 92 | 0 | 0
O=P(OCC(F)(F)C(F)F)(N1CCOCC1)N1CCOCC1 | 0 | 0 | 0 | 0 | 0 | 0
COc1cc2c(cc1OC)-c1c3c(cc4c1[C@@H](C2)N(C)CC4)OCO3 | 0 | 0 | 0 | 0 | 0 | 0
SMILES | eIF4E-4G inh | Mcl1-Bid inh | Mcl-1 Bim block | 14-3-3 Bad PPI | Mcl1-Noxa inh | p47phox inh
O=C(c1ccncc1)C12CN3CN(CN(C3)C1)C2 | 0 | 0 | 0 | 85 | 0 | 0
Cc1nc2sccc2c(=O)n1-c1ccccc1Cl | 0 | 0 | 0 | 0 | 0 | 0
CN(C)[C@@H]1C(=O)C(C(N)=O)=C(O)[C@@]2(O)C(=O)C3=C(O)c4c(O)cccc4[C@@](C)(O)[C@H]3[C@H](O)[C@@H]12 | 47 | 72 | 0 | 89 | 111 | 0
CCN(CC)c1ccc(/C=C/[N+](=O)[O-])cc1 | 0 | 0 | 0 | 0 | 0 | 0
CCC(C)N1CCN(C(=O)Cc2ccccc2)CC1 (stereo not given) | 0 | 0 | 0 | 80 | 0 | 0
COc1cccc(C2(O)CCN(Cc3ccncc3)CC2)c1 | 0 | 0 | 0 | 0 | 0 | 0
CSc1nnc(OC(=O)N(C)C)n1-c1ccc(Cl)cc1 | 0 | 0 | - | 0 | 0 | 0
Cn1c(O)c(C=NC2CCN(Cc3ccccc3)CC2)c(=O)[nH]c1=O | 79.5 | 0 | - | 0 | 0 | 0
CCn1ccnc1CN1CCCC(C(=O)c2ccc(SC)cc2)C1 (stereo not given) | 0 | 0 | 0 | 0 | 0 | 0
C=CCN1C(=O)/C(=C/c2cccs2)C(=O)NC1=S | 0 | - | - | 0 | - | 0
c1cncc(C2CC(c3cccs3)n3ncnc3N2)c1 (stereo not given) | 0 | 0 | 0 | 0 | 0 | 0
O=C1NC(=O)N(Cc2ccc(F)cc2)C(=O)/C1=C\c1ccc([N+](=O)[O-])s1 | 0 | 0 | - | 0 | 93.0 | 0
COc1ccc(CN2CCCC(C(=O)c3sccc3C)C2)cc1O (stereo not given) | 0 | 0 | 0 | 0 | 0 | 0
CCN(CC)CCN/N=C(\C)c1c(O)[nH]c(=O)[nH]c1=O | 0 | 0 | - | 0 | 0 | 0
C=C(CO)CC1CC(O)[C@]2(C)OC3CC4OC5C[C@]6(C)O[C@]7(C)CCC8OC9C[C@]%10(C)OC%11C(C)=CC(=O)OC%11CC%10OC9C[C@@H](C)C8OC7CC6O[C@]5(C)C/C=C\C4OC3CC2O1 (stereo not given in full) | 0 | 0 | 0 | 0 | 0 | 0
COc1ccc(Cn2c(N)c(C(=O)NCc3ccco3)c3nc4ccccc4nc32)cc1 | 0 | 0 | 0 | 0 | 71.3 | 0
COc1ccc(CC(=O)N2CCN(C)CC2)cc1OC | 0 | 0 | 0 | 73 | 0 | 0
C=C(C=O)CC1CC(O)[C@]2(C)OC3CC4OC5C[C@]6(C)O[C@]7(C)CCC8OC9C[C@]%10(C)OC%11C(C)=CC(=O)OC%11CC%10OC9C[C@@H](C)C8OC7CC6O[C@]5(C)CC5OC5C4OC3CC2O1 (stereo not given in full) | 0 | 77.6 | 0 | 0 | 0 | 0
OC(c1ccc(F)cc1)(c1ccc(F)cc1)[C@@H]1CCCN1 | 0 | 0 | 0 | 0 | 0 | 43
COc1ccc(/C=C2/C(=O)NC(=O)N(c3ccccc3)C2=O)cc1CN1C(=O)c2ccccc2C1=O | 0 | 0 | - | 0 | 0 | 0
O=C1NC(=O)N(c2ccccc2)C(=O)/C1=C/c1ccc(Sc2ccccc2)o1 | 0 | 0 | 0 | 0 | 0 | 0
CCN1C(=O)C(=C/C=C/c2ccco2)C(=O)N(CC)C1=S | 0 | 0 | 0 | 0 | 73 | 0
Nc1c(C(=O)NCc2ccco2)c2nc3ccccc3nc2n1Cc1ccc(F)cc1 | - | 52.6 | 0 | - | 65.5 | 0
N=c1c[n+](C2CCCCC2)[n-]o1 | 0 | 0 | 0 | 0 | 0 | 0
O=C1NC(=O)N(Cc2ccco2)C(=O)/C1=C/c1ccc(-c2cccc([N+](=O)[O-])c2)o1 | 0 | 0 | 0 | 0 | 93 | 0
Cn1c(O)c(/C=C2\N=c3ccccc3=C2CCNC(=S)NC2CC2)c(=O)n(C)c1=O | 0 | 0 | - | 0 | 0 | 38.7
CN1CCN(C(=O)COc2ccc(N(C)S(=O)(=O)c3ccc(F)cc3)cc2)CC1 | 0 | 0 | 0 | 0 | 0 | 0
Nc1cc2nc3ccccc3nc2cc1N | 35.7 | 0 | - | 0 | 51.2 | 0
CN(C)c1ccc(NC(=O)CN2C(=O)CN=C(c3ccccc3)c3cc(Cl)ccc32)cc1 | 0 | 0 | 0 | 0 | 78 | 0
